Screening data deposited in PubChem BioAssay by National Center for Advancing Translational Sciences (NCATS).
D2 antag = antagonizes the human D2 dopamine receptor; inhibition, % at 10 µM; hit rate 2% among 340,000; P14416; HEK293 TREx D2 cells, calcium flux, dopamine EC80; in the data active = inhibition above about 30%; inactive = below that, where a call was filed
Target sequence (P14416 whole entry, looked up): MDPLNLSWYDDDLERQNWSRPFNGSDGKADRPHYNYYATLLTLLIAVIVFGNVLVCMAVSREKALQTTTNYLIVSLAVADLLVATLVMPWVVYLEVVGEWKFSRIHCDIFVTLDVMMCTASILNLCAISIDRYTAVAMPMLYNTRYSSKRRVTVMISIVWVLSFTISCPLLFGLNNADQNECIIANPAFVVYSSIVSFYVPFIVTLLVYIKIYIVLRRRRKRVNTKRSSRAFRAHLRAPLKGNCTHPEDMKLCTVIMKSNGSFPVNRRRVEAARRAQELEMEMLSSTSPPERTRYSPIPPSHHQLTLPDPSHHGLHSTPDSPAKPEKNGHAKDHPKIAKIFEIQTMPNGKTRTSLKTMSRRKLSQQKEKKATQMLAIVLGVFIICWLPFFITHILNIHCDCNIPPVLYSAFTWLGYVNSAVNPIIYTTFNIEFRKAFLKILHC
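Inhibition of EC80 dopamine-driven calcium flux, recorded kinetically, defines activity here; cells are a tetracycline-induced HEK293 T-REx line expressing force-coupled D2.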
D2 PAM-1 = human D2 receptor positive allosteric modulation. P14416. DiscoveRx D2 beta-arrestin cells, luminescence, 90 min; 100% = 57 uM dopamine signal. potentiation, % (concentration not given with the values). hit rate 0.23% among 360,000. AID 624464; in the data active = potentiation above about 50%
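D2 cells co-treated with compound plus 50 nM dopamine (EC20) for 90 min at 37 deg C to detect potentiation. Beta-arrestin recruitment was read as enzyme-fragment luminescence after 1 h at ambient temperature. Full response was set by 57 uM dopamine.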
D2 ag-1 = agonists of human D2 dopamine receptor; P14416; HEK293 T-REx D2 cells, calcium flux agonist mode; activation, % at 2 µM; hit rate 0.53% among 340,000;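 active = activation over 3 SD above normal in the single-dose calcium agonist read, cut at about 30% in these data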
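HEK293 Trex D2 cells, tetracycline-induced, o/n 30 C 5% CO2; no-wash Ca dye, RT 30–90 min; 10-cycle baseline, 23 nl cpd added, kinetic Ca read 180 s; agonist hits = positive Ca response.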
D2 PAM-2 = positive allosteric modulators of human D2 dopamine receptor; P14416; HEK293 T-REx D2, calcium flux, EC20 dopamine potentiation; potentiation, % at 10 µM; hit rate 0.34% among 340,000; AID 485347;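 active = potentiation over 3 SD above the plate norm, cut at about 30% in these data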
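Cells plated with tetracycline inducer and held overnight at 30 C; calcium dye loaded 30–90 min at room temperature; baseline taken, compound added and read 180 s; EC20 dopamine then added and read 180 s.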
D2 ag-2 = activates the human D2 dopamine receptor. P14416. hit rate 0.084% among 360,000. DiscoveRx PathHunter D2 beta-arrestin, luminescence, 90 min; 100% = 57 uM dopamine signal. AID 624465. activation, % (no concentration beside the values); in the data active = activation above about 40%
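DiscoveRx PathHunter D2 beta-arrestin cells (2,100/well) attached overnight, then compound-stimulated 90 min at 37 C in HBSS/10 mM HEPES/0.1% Tween-20 buffer; beta-galactosidase complementation read by luminescence after 1 h at ambient temperature. Dopamine 57 uM final (EC100) as control.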
Hits are given with their value; i = inactive; nt = no result shown. A selection: hits, their analogues and other compounds. The true share with any hit is near 2.4%.

SMILES	D2 antag	D2 PAM-1	D2 ag-1	D2 PAM-2	D2 ag-2
CC(=O)Nc1cccc(NC(=O)CSc2nnc(Cc3cccn3C)n2-c2ccc(F)cc2)c1	49	i	i	i	i
CCOc1cc2c(cc1/C=C/c1noc(C)c1[N+](=O)[O-])OC(C)C2 (configuration not stated)	i	i	64.4	i	i
Cc1cc(C(F)(F)F)n(-c2nc(C(=O)O)cs2)n1	i	i	i	i	i
C=CCn1c(=O)c(C#N)cc2c(=O)n3ccccc3nc21	57.8	i	i	i	i
COc1ccccc1/C=C/CN1CCN(Cc2ccc(C)o2)C(CCO)C1 (configuration not stated)	49	i	i	i	i
C/C(=N\NC(=O)c1ccccn1)c1ccc(C(=O)O)s1	59	nt	i	i	nt
O=C(C1CCN(S(=O)(=O)N2CCOCC2)CC1)N1CCc2ccccc21	36	i	i	i	i
O=C(NCc1cccnc1)c1ccc(-c2ccc(Cl)cc2)o1	i	i	i	i	i
O=C(CNC(=O)c1ccccc1)N/N=C/c1cn[nH]c1-c1ccccc1	i	i	i	i	i
O=C(CCN1CCN(c2ccccc2)CC1)c1ccc(Br)cc1	i	i	i	i	i
Cc1ccc2cc(C#N)c(SCC(=O)NCC3CCCO3)nc2c1 (configuration not stated)	i	i	i	i	i
COc1ccc(OC)c(CNS(=O)(=O)c2ccc3c(c2)CCCN3C(C)=O)c1	nt	nt	i	i	nt
Cc1nc2c(-c3ccc(F)cc3)c(C)nn2c(C)c1CCC(=O)N1CCOCC1	i	i	i	i	i
COc1ccc(CCNS(=O)(=O)c2cc3c4c(c2)CC(=O)N4CCC3)cc1	34.7	i	i	i	i
Cc1ccc(NC(=O)Cn2ccn(-c3ccc(F)c(F)c3)c(=O)c2=O)cc1C	nt	nt	i	i	nt
CC1CN(C(=O)/C(C#N)=C2\N=C(NC(=O)c3ccccc3Cl)c3ccccc32)CC(C)O1 (configuration not stated)	58.9	nt	i	i	nt
O=C(C1CCCN(S(=O)(=O)c2cccc3nsnc23)C1)N1CCN(c2ccccc2)CC1 (configuration not stated)	nt	nt	i	i	nt
COc1ccc(NC(=O)C2CCN(S(=O)(=O)c3c(C)noc3/C=C/c3cccs3)CC2)cc1Cl	nt	nt	i	nt	nt
COC(=O)c1ccc(OCCN2CCCCCC2)cc1	55	i	i	i	i
CCCCN(CC)C(=O)c1nn(C)c2c1CSc1ccccc1-2	nt	nt	i	i	nt
CCCS(=O)(=O)c1nc(S(=O)(=O)c2ccc(C)cc2)c(N2CCN(CC)CC2)s1	67	i	i	i	i
O=C(NCCSc1c[nH]c2ccccc12)C1CC1	36	i	i	i	i
Cc1ccc2nc(NCCC(=O)O)nc(-c3ccccc3)c2c1	i	i	i	31	i
O=C(COC(=O)C1CCN(c2ccc(C(F)(F)F)cn2)CC1)Nc1ccc(Cl)cn1	i	i	i	i	i
COc1ccc(C2=Nc3ccc(C)cc3C(c3ccccc3)N2CC(=O)NN)cc1 (configuration not stated)	107.7	i	i	i	i
SMILES	D2 antag	D2 PAM-1	D2 ag-1	D2 PAM-2	D2 ag-2
CCN1CCN(CC(O)COCc2ccccc2)CC1 (configuration not stated)	i	i	i	i	i
Cc1ccc(NC(=O)CCn2nc(-c3ccccc3)c3ccccc3c2=O)c(C)c1	nt	nt	i	i	nt
Cc1ccc(NC(=O)Cn2ccsc2=N)cc1S(=O)(=O)N(C)C	35.5	i	i	i	i
COCCn1c(=O)[nH]c2cc(C(=O)NCCCN3CCN(c4ccc(F)cc4)CC3)ccc2c1=O	58.0	i	34.5	i	i
CN(C)CCNc1ncnc2c1sc1nc(N3CCCC3)c3c(c12)CC(C)(C)OC3	i	i	i	i	i
O=C(Nc1ncccn1)c1ccc([N+](=O)[O-])cc1	nt	i	nt	nt	i
COc1ccccc1OCCNC(=O)C1CCN(C(C)=O)CC1	i	i	i	31	i
CC(C)(C)OC(=O)N1CCC(c2c(C(=O)N3CCN(c4ccc(Cl)cc4)CC3)cnn2-c2ccc(F)cc2F)CC1	nt	nt	i	i	nt
NC(=O)C1C(c2ccccc2)=C1c1ccccc1	38	i	i	i	i
